94 molecules from article PMC4336329 (PLoS ONE, 2015) can be followed below.

Out of some 310,000 compounds screened, about 14,000 (4.5%) showed an effect of 50% or more. Effects have a minus sign here. Shown is part of a subset that was picked to be rich in strong results.
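Also: peak tail current of the secondary pulse compared with the same well before compound.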

Sequence of human ether-à-go-go-related gene (hERG) potassium channel (Q12809 whole entry, looked up): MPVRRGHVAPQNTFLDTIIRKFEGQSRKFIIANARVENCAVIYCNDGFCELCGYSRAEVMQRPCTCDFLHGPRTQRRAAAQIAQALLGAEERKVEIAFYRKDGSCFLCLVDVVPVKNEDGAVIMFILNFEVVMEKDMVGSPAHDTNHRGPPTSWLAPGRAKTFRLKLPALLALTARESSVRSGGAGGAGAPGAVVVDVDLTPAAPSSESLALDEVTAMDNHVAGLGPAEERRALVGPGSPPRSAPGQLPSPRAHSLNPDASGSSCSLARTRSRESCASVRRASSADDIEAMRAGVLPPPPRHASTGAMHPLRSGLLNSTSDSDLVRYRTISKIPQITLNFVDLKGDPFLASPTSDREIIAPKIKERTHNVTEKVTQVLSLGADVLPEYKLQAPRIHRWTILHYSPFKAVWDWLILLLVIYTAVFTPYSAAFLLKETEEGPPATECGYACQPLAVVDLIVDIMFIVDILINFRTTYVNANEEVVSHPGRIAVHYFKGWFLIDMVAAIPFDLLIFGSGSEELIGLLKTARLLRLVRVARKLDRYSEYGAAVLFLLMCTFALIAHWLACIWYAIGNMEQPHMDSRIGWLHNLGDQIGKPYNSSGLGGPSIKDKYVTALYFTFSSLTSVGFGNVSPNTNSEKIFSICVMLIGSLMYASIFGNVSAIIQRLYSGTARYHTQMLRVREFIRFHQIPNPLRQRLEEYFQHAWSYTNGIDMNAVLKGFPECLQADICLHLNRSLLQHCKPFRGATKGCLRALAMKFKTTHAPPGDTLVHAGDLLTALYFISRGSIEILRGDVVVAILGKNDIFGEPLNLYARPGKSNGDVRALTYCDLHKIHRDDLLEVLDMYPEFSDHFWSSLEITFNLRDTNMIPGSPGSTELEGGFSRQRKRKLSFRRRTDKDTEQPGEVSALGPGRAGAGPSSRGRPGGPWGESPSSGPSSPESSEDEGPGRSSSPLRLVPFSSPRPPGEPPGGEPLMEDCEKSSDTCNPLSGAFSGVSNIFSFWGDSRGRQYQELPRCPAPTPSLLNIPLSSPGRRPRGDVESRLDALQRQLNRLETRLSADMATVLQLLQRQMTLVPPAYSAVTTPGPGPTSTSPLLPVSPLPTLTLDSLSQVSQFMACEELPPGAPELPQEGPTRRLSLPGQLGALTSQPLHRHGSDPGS

This assay addresses human ether-à-go-go-related gene (hERG) potassium channel (human, UniProt Q12809). Kind of assay: primary screen, population patch clamp on CHO cells stably expressing hERG; higher = less effect of the substance.
On to `COc1ccc(C(C)=O)cc1COC(=O)c1ccc(S(=O)(=O)N(C)C)cc1`, for which the “hERG current change (%, negative = inhibition) at 10uM” value turned out to be -2.42%. The same measure for `CN(C)c1ccc(C(=S)N2CCCCCC2)cc1`: -5.79%; for `Cc1ccc(S(=O)(=O)N2CCN(CC(=O)N/N=C\c3ccncc3)CC2)cc1`: -66.8%. On to `COc1ccc(NC(=O)CCc2nc3ccccc3s2)c(OC)c1`, for which the “hERG current change (%, negative = inhibition) at 10uM” value is -0.68%. Turning to `CC1CCN(CCOc2ccc(OCc3ccccc3)cc2)CC1.O=C(O)C(=O)O`, the “hERG current change (%, negative = inhibition) at 10uM” value was -70.9%. The same measure for `Cn1c(CCN2CCN(c3ccccn3)CC2)nc2cc(NS(=O)(=O)c3ccc(Cl)cc3)ccc21`: -84.3%; for `COc1cc(CNC(=O)c2ccc3c(c2)S(=O)(=O)c2ccccc2C3=O)cc(OC)c1`: -0.0926%; for `Cc1ccc2c(Cl)c(C(=O)NCC3CCCO3)sc2c1` (stereo not shown): -12.8%.

Consider `O=C(NCCCn1ccnc1)/C(=C\c1cccs1)NC(=O)c1ccco1`, for which the “hERG current change (%, negative = inhibition) at 10uM” value is -45.1%. On to `O=C(Nc1ccc(F)cc1)N1CCN(CCc2ccccc2)CC1`, for which the “hERG current change (%, negative = inhibition) at 10uM” value is -52.3%. For `CC(=O)c1cn(CC(=O)NCc2cccnc2)c2ccccc12` the value was 3.67%; for `CCOc1cc(/C=N/n2c(COc3ccccc3)n[nH]c2=S)ccc1O`, 24.4%. The same measure for `COCCC1CCCCN1Cc1cn(-c2ccccc2)nc1-c1ccc2c(c1)OCO2` (stereo not shown): -55.8%; for `COc1cccc(NC(=O)CN(C)C(C)C(=O)Nc2ccc(C(C)=O)cc2)c1` (stereo not shown): -22.9%. Regarding `CCCn1c(=N)n(CC(O)c2ccc(C)cc2)c2ccccc21.Cl` (stereo not shown), the “hERG current change (%, negative = inhibition) at 10uM” value is given as -65.6%. Consider `CC(C)c1csc(CN2CCN(Cc3ccc(F)c(F)c3)C(CCO)C2)n1` (stereo not shown), for which the “hERG current change (%, negative = inhibition) at 10uM” value was -19.3%. For `COc1c2ccoc2c(OC)c2oc(=O)ccc12` the value was -5.65%; for `Cc1csc(NC(=O)CSc2ccc(-c3ccc(F)cc3)nn2)n1`, -26.8%; for `O=C(O)C1=CC2c3ccccc3C1c1ccccc12`, 17.4%. The same measure for `CC(OCC(O)CN(C)Cc1nc2ccccc2c(=O)[nH]1)c1ccc(Cl)cc1` (stereo not shown): -34%; for `O=S(=O)(Nc1ccccn1)c1ccc(-n2cccn2)cc1`: 21.3%; for `COc1ccc(COC(=O)C2CCN(S(=O)(=O)c3ccc(C)cc3)CC2)cc1`: -7.61%.

For `CCOC(=O)c1c(CSc2ccccc2)n(C)c2ccc(O)c(CN3CCN(C)CC3)c12`, the “hERG current change (%, negative = inhibition) at 10uM” value is -22.6%. As to `COc1ccc(C(=O)NCc2nnc(SCCOc3ccccc3)n2C)cc1`, the “hERG current change (%, negative = inhibition) at 10uM” value is recorded as -15.5%.

For the molecule `CCc1ccc(-c2ccc(SCc3ccccn3)nn2)cc1`, the “hERG current change (%, negative = inhibition) at 10uM” value is 3.91%. As to `COC(=O)C1=C(N)Oc2c(oc(CO)cc2=O)C1c1ccc(F)cc1` (stereo not shown), the “hERG current change (%, negative = inhibition) at 10uM” value is -7.85%. For the molecule `CCOC(=O)C1(CC2CC2)CCN(S(=O)(=O)/C=C/c2ccccc2)CC1`, the “hERG current change (%, negative = inhibition) at 10uM” value was -18.4%. The same measure for `O=C(Cn1nc(Cc2ccncc2)c2ccccc2c1=O)N1CCN(C(=O)c2ccco2)CC1`: -26.7%; for `Cc1c(C(=O)Nc2ccc3c(c2)OCCO3)oc2ccc(Br)cc12`: 0.46%. Turning to `CCOC(=O)/C=C1\SCC(=O)N1CC(=O)NCCOC`, the “hERG current change (%, negative = inhibition) at 10uM” value is -10.2%. The same measure for `CC(=O)c1sc(NC(=O)C(C)C)nc1C`: -0.878%; for `Cc1ccc(C(=O)O/N=C(\c2ccccc2)c2cccnc2)cc1`: -18.7%; for `Cc1cc(N)n(-c2ccc(C(=O)O)cc2)n1.Cl`: 13.6%. For `CC(C)(C)c1ccc(CCC(CC(=O)O)CC(=O)O)cc1` the value was -11.9%; for `O=[N+]([O-])c1ccc(N(CC(O)CN2CCCCC2)S(=O)(=O)c2ccccc2)cc1` (stereo not shown), -74%; for `CCN(Cc1ccccc1)S(=O)(=O)c1ccc(C(=O)N(CCCN(C)C)c2nc3cc4c(cc3s2)OCCO4)cc1.Cl`, -27.5%. Turning to `COc1ccc(/C=C/C=C2\NC(=S)NC2=O)cc1`, the “hERG current change (%, negative = inhibition) at 10uM” value worked out at 22.1%. Regarding `O=C(CSc1ccc2nnc(-c3ccc(F)cc3)n2n1)N1CCCc2ccccc21`, the “hERG current change (%, negative = inhibition) at 10uM” value was found to be -16%. Turning to `C[C@H]1CN=C(Nc2ccccc2)N1CCCC1CCCCC1`, the “hERG current change (%, negative = inhibition) at 10uM” value is recorded as -62.2%. The same measure for `O=C1NC(=O)C(Cc2ccccc2)(c2cccnc2)N1` (stereo not shown): 17.7%; for `O=C(/C=C/c1ccc(Cl)cc1)N1CCN(c2c(Cl)cccc2[N+](=O)[O-])CC1`: -58%. The same measure for `COc1ccc(C/C(N)=N/OC(=O)c2cccs2)cc1`: 12.8%. The same measure for `Cc1cc(C)cc(NC(=O)CCC(=O)Nc2cc(C)on2)c1`: 8.01%; for `COc1ccc(C(c2nnnn2C2CCCCC2)N2CCN(C)CC2)c(OC)c1` (stereo not shown): -4.87%; for `CCOC(=O)C1=C(N)OC(CCl)=C(C#N)C1c1ccsc1` (stereo not shown): 8.35%. As to `CCN1CCN(c2oc(/C=C/c3ccccc3)nc2C#N)CC1`, the “hERG current change (%, negative = inhibition) at 10uM” value is recorded as -63.1%.

Regarding `O=C(c1ccc(Cl)c(S(=O)(=O)N2CCOCC2)c1)N1CCN(c2ccccn2)CC1`, the “hERG current change (%, negative = inhibition) at 10uM” value is listed as -44.2%. Regarding `CC1(c2ccccc2Cl)NC(=O)N(CC(=O)N2CCN(S(=O)(=O)c3ccccc3)CC2)C1=O` (stereo not shown), the “hERG current change (%, negative = inhibition) at 10uM” value is listed as 7.55%.

Take `Cc1ccc(S(=O)(=O)NC(=O)C2CCCCC2)cc1`: the “hERG current change (%, negative = inhibition) at 10uM” value is listed as 14.3%. For `CCN(CC)C(=O)c1csc(Nc2cccc3ccccc23)n1` the value was -16.9%. With `CC(C)c1ccc(NC(=S)NC2CCN(Cc3ccccc3)CC2)cc1`, the “hERG current change (%, negative = inhibition) at 10uM” value was found to be -17.4%. For `COc1ccc(/C=N/NC(=O)Cc2csc(Nc3cccc(C(F)(F)F)c3)n2)cc1C` the value was 10.7%; for `CC(=O)NCC1CCCN(Cc2cn(-c3ccccc3)nc2-c2ccc3c(c2)OCO3)C1` (stereo not shown), -45.9%. For `Cn1c(-c2ccccc2)c[n+]2c1CCCCC2.[Br-]` the value was -0.399%. The same measure for `COc1cc(S(=O)(=O)NCc2ccc3c(c2)OCO3)ccc1Cl`: -26.1%. In the case of `CCOc1ccc(Nc2ncnc(N)n2)cc1`, the “hERG current change (%, negative = inhibition) at 10uM” value is on record as 10.3%. Turning to `CN(Cc1ccccc1)C(=O)c1nc2ccccn2c1CNCCOc1cccnc1`, the “hERG current change (%, negative = inhibition) at 10uM” value is -31%. Consider `CN(C)C=O.O=C(OCC(=O)N1CCCc2ccccc21)C1CCN(S(=O)(=O)c2cccs2)CC1`, for which the “hERG current change (%, negative = inhibition) at 10uM” value was -71.1%. As to `Cc1cccc(NCc2ccc([N+](=O)[O-])s2)c1`, the “hERG current change (%, negative = inhibition) at 10uM” value is listed as -26.7%. The same measure for `Cc1ccc(C(=O)NNC(=O)C2CCN(c3nc(C)cc(C)n3)CC2)cc1`: 4.83%; for `CCC1Oc2ccc(C)cc2N(CC(=O)NCCCN2CCN(Cc3ccccc3)CC2)C1=O` (stereo not shown): -53.9%; for `Cc1cc(NC(=O)c2ccc(F)cc2)n(-c2ccccc2)n1`: -80.2%. On to `Cc1nn(C)cc1/C=N/NC(=O)Cn1nccc1C`, for which the “hERG current change (%, negative = inhibition) at 10uM” value was -1.28%. For `Cc1ccc(NCC(O)C(O)C(O)CO)cc1C` (stereo not shown) the value was 14.9%; for `O=S(=O)(/N=C(/Nc1ccccc1)C(F)(F)F)c1ccccc1`, -20.7%. Turning to `COC(=O)c1ccc(COc2cccc3c2CCN(Cc2cccc(C)c2)C3=O)o1`, the “hERG current change (%, negative = inhibition) at 10uM” value was -3.41%. As to `COC(=O)C(C(C)C)N1CCc2c(C)nc3c(C#N)cnn3c21` (stereo not shown), the “hERG current change (%, negative = inhibition) at 10uM” value was determined as 13.9%. Turning to `CCOC(=O)C1(Cc2cccc(F)c2)CCN(Cc2c(C)nn(CC)c2C)CC1`, the “hERG current change (%, negative = inhibition) at 10uM” value was -41.4%. The same measure for `Cc1ccn2c(C(=O)N/N=C\c3cccs3)c(C)nc2c1`: -7.56%; for `COc1cc2cc(CCCOC(=O)c3ccc(C#N)cc3)oc(=O)c2cc1OC`: -65%. Consider `CC(=O)NC(Cc1cccc(F)c1)C(=O)NC1CCN(C(=O)c2ccc(C)cc2)CC1` (stereo not shown), for which the “hERG current change (%, negative = inhibition) at 10uM” value was 33%.

In the case of `Cc1cccc(NC(=O)CSc2ccc3nnc(-c4cccnc4)n3n2)c1`, the “hERG current change (%, negative = inhibition) at 10uM” value is given as -30.1%. On to `CC(C)c1ccc(N(C)C(=O)Cc2c(C(=O)O)n(C)c3ccccc23)cc1`, for which the “hERG current change (%, negative = inhibition) at 10uM” value is recorded as 0.167%. The same measure for `O=C(COC(=O)CCCc1c[nH]c2ccccc12)Nc1ccc2c(c1)OCO2`: 15.1%; for `CN(C)CCCN(C(=O)COc1ccccc1)c1nc2cc3c(cc2s1)OCO3.Cl`: -65.4%. For `CCN(CC)CCN(C(=O)c1ccc(S(=O)(=O)N2CCOCC2)cc1)c1nc2cc3c(cc2s1)OCCO3.Cl` the value was -69.2%. The same measure for `Cn1c(=O)c2c(nc(CN3CCC(C(N)=O)CC3)n2CCc2ccccc2)n(C)c1=O`: 4.44%; for `C=CCSc1nnc(-c2sc(-c3ccccc3)nc2C)n1C`: -33.6%.

On to `Cc1ccc(NC(=O)NCC2CCN(Cc3cccc(Cl)c3)CC2)cc1Cl`, for which the “hERG current change (%, negative = inhibition) at 10uM” value is reported as -19.7%. For `COc1ccc(CN2CCN(Cc3ccccc3C(F)(F)F)CC2)c(OC)c1.O=C(O)C(=O)O` the value was -74.2%; for `O=C(Nc1nc2ccc(S(=O)(=O)N3CCCC3)cc2s1)C1CCCCC1`, 4.81%. `CC(=O)N1CCN(CC(=O)Nc2ccccc2C(=O)NCc2ccc(C)cc2)CC1`: the “hERG current change (%, negative = inhibition) at 10uM” value is -25.4%. As to `CNC(=O)CSc1nnc(-c2ccco2)n1-c1cccc(C)c1`, the “hERG current change (%, negative = inhibition) at 10uM” value came to -4.75%.

In the case of `CCCC(=O)NC(C)C(c1cccs1)N1CCN(c2ccccc2)CC1` (stereo not shown), the “hERG current change (%, negative = inhibition) at 10uM” value is -7.64%. For `CCCCCCn1c(O)c(C=NCCN2CCCCC2)c(=O)[nH]c1=O` the value was -51.9%. For `CCN(CC)C(=O)CSc1nnc(-c2ccccn2)n1-c1ccc(C)c(C)c1` the value was -24.8%; for `O=C(Nc1cc(=O)[nH]c2ncnn12)c1ccccc1F`, 11%; for `CCOC(=O)CN1CCC(c2ccccc2)CC1`, -2.19%. Consider `Cc1cccc(CN2CCN(CC(=O)NCCCN3CCCC3=O)C2=O)c1`, for which the “hERG current change (%, negative = inhibition) at 10uM” value is given as 7%.

Take `Cc1cccc(-c2ncc(CN3CCN(CCC(C)C)C(CCO)C3)cn2)c1` (stereo not shown): the “hERG current change (%, negative = inhibition) at 10uM” value is recorded as -45%. With `Cc1cc(C)c(OC2(c3ccccc3)OC(=O)c3ccccc32)c(C)c1` (stereo not shown), the “hERG current change (%, negative = inhibition) at 10uM” value amounted to -5.57%. The same measure for `CCC(C)N(CCNC(=O)c1ccc2c(c1)NC(=O)c1ccccc1S2)C1CCCCC1` (stereo not shown): -66.4%; for `CCn1c(SCC(=O)N2CCN(c3ccccc3)CC2)nc2c(c1=O)SC(C)C2` (stereo not shown): -48.2%; for `O=C(/C=C/c1ccccc1[N+](=O)[O-])N1CCCCC1`: -2.55%.
